Consider 30 molecules from PubChem BioAssay (NCATS).

Inconclusive results are not listed. Entries that show only a call come without a potency. Activity calls are given as the source filed them. Calls come from the whole dose curve; as a rule, active = well fitted inhibition curve with a large enough effect; inconclusive = small, poorly fitted or top-dose-only effect; inactive = flat fitted curve, though single readings scatter. *1 amine or outer side, *2 acyl side, *3 side chain or, on linkers, in order; H or OH if unused. Where a SMILES comes first, the peptide text is derived from it. [ ]: non-standard residue; d: D form. X4 = CC(C)=CCc1cc(C(O)C(N[*:1])C(=O)[*:2])ccc1O

The target in the assay is Glutathione peroxidase 1 (Homo sapiens) (UniProt P07203). Briefly: Primary qHTS Assay for Inhibitors of Recombinant Selenoprotein Glutathione Peroxidase 1 (GPX1) (AID 1845191). Note: nearly all actives have a fitted effect of over 65% in size. The following applies: recombinant GPX1, GR-coupled NADPH fluorescence, 15 min; series mostly up to 48.8 µM. Put shortly: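 NADPH consumption tracked by fluorescence at 340/450 nm between t=0 and t=15 min, room temperature. Final mix: 10 nM GPX1, 100 nM glutathione reductase, 1 mM GSH, 0.5 mM NADPH, 0.5 mM cumene hydroperoxide, 0.01% BSA; 30 min compound–enzyme preincubation.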
Glutathione peroxidase 1 (Homo sapiens), sequence (P07203 whole entry, looked up): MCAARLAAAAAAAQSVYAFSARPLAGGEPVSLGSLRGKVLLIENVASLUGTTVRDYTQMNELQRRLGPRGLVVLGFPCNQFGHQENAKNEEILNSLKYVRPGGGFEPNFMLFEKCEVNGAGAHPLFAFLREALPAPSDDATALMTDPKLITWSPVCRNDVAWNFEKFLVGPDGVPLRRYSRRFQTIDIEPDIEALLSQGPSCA
As for `O=C(O)C(O[C@@H]1O[C@H](CO[C@@H]2O[C@H](CO)[C@@H](O)[C@H](O)[C@H]2O)[C@@H](O)[C@H](O)[C@H]1O)c1ccccc1` (stereo not given in full), the Potency entry is “inactive”.
On to `O=C(CC(c1ccccc1)c1ccccc1)N1CCN(C(c2ccccc2)c2ccccc2)CC1`, for which the Potency entry was “inactive”.
As to `CS(=O)(=O)N(CC(=O)NCC1CC1)c1cc(C(F)(F)F)ccc1Cl`, the Potency result was “inactive”.
`CCOc1cc(C(=O)N2CCC(N3CCN(C)CC3)CC2)ccc1Nc1ncc2c(n1)N(C1CCCC1)c1ccccc1C(=O)N2C`: the Potency entry is “inactive”.
With `Cc1cc(C(=O)Nc2cccc(C(=O)Nc3cccc(C(F)(F)F)c3)c2)on1`, the Potency entry was “inactive”.
Regarding `O=C(CCc1nnc2n(Cc3ccc(Cl)cc3)c(=O)c3ccccc3n12)NCCC1=CCCCC1`, the Potency result was “inactive”.
For `CC(C)=CCC[C@](C)(O[C@@H]1O[C@H](CO)[C@@H](O)[C@H](O)[C@H]1O)[C@H]1CC[C@]2(C)[C@@H]1[C@H](O)CC1[C@@]3(C)CC[C@H](O)C(C)(C)C3[C@@H](O[C@@H]3O[C@H](CO)[C@@H](O)[C@H](O)[C@H]3O)C[C@]12C` (stereo not given in full), the Potency result was “inactive”.
Turning to `CC(C)(C)c1ccc(S(=O)(=O)NCc2ccc(C(=O)Nc3cccnc3)cc2)cc1`, the Potency entry was “inactive”.
`C[C@@H]1C[C@H]2O[C@@H]2/C=C\C=C\C(=O)Cc2c(Cl)c(O)cc(O)c2C(=O)O1`: the Potency entry was “inactive”.
Next, `C=C1CC2C(C)(CCC(=O)O)C(C(C)(C)O)CCC2(C)C2C(=O)OC(C)(C(=O)OC)C(=O)C12C` (stereo not given): “inactive”; `O=C(O)CC1CCC(c2ccc(-c3ccc4nc(C(=O)NCc5ccc(OC(F)(F)F)cc5)cn4c3)cc2)CC1` (stereo not given): “inactive”; `O=C1NC(Cc2c[nH]c3ccccc23)C(=O)NC1Cc1cnc[nH]1` (stereo not given): “inactive”.
Regarding `COc1ccc(Cl)c(Nc2nc3ccccc3nc2NS(=O)(=O)c2cccc(NC(=O)C(C)(C)N)c2)c1`, the Potency entry was “inactive”.
For `CC(=O)O[C@@H]1C[C@H](O)[C@@]23CO[C@H](O)[C@]1(C)C2C[C@@H](O)[C@]1(C)C3C(=O)[C@H](OC(C)=O)[C@@]2(C)[C@H](c3ccoc3)C[C@H]3O[C@]321` (stereo not given in full), the Potency result is “inactive”.
For `COc1ccc(-c2ccc(-c3cn(C(=O)N4CCCCC4c4ccccc4)nn3)cc2)cc1` (stereo not given) the value was “inactive”.
In the case of `CC1=C(C(=O)O)/C(=C/CO[C@@H]2O[C@H](COC(=O)/C=C/c3ccc(O)cc3)[C@@H](O)[C@H](O)[C@H]2O)C(O)C1` (stereo not given in full), the Potency result is “inactive”.
Regarding `O=C(Nc1ccn[nH]1)c1c(F)cccc1F`, the Potency result was “inactive”.
As to `CCOc1cc(C)c(Cl)cc1S(=O)(=O)n1cnc2ccccc21`, the Potency entry is “inactive”.
As for `C[C@@H]1C(=O)O[C@H]2C[C@]34[C@H]5C[C@@H](C(C)(C)C)[C@]36[C@@H](OC(=O)[C@H]6O)O[C@]4(C(=O)O5)[C@]21O`, the Potency entry is “inactive”.
For `COc1ccc([C@H]2CNC(=O)C2)cc1OC1CCCC1` the value was “inactive”; for `CC(C)[C@@H]1C(=O)N(S(C)(=O)=O)[C@@H]2CCN(C(=O)/C=C/CN3CCCCC3)[C@H]21`, “inactive”.
For `CC1(C)CC[C@]2(C(=O)O[C@@H]3O[C@H](CO)[C@@H](O)[C@H](O)[C@H]3O)CC[C@]3(C)C(=CCC4[C@@]5(C)C[C@@H](O)[C@H](O)[C@](C)(C=O)C5CC[C@]43C)[C@@H]2[C@@H]1O` (stereo not given in full) the value was “inactive”; for `O=C(Nc1c(-c2cccs2)nc2ccccn12)c1ccc(Cl)cc1`, “inactive”; for `CC1CC[C@]2(C(=O)O)CC[C@]3(C(=O)O)C(=CCC4[C@@]5(C)CC[C@H](O[C@@H]6O[C@H](CO)[C@@H](O)[C@H](O)[C@H]6O)C(C)(C)C5CC[C@]43C)C2C1C` (stereo not given in full), “inactive”.
Next, `C[C@H]1CC(=O)Nc2cccc(-c3cnn(C(C)(C)C)c3)c2N1`: “inactive”.
Take `CC12CCC(OC3OC(CO)C(O)C(OC4OC(CO)C(O)C(O)C4O)C3O)CC1CCC1C2CCC2(C)/C(=C3/COC(=O)C3)CCC12O` (stereo not given): the Potency entry was “inactive”.
For `NC(=O)[C@H]1CCS[C@@H]2C[C@]3(CCCN3C(=O)Cc3ccc(NC(=O)COc4ccc(Cl)cc4Cl)cc3)C(=O)N12` the value was “inactive”.
In the case of `O=C(O)CC(=O)OC[C@H]1O[C@@H](Oc2ccc3c(c2)OC[C@H]2c4cc5c(cc4O[C@@H]32)OCO5)[C@H](O)[C@@H](O)[C@@H]1O`, the Potency entry was “inactive”.
As for `COC(=O)C1=CO[C@@H](O[C@@H]2O[C@H](CO)[C@@H](O)[C@H](O)[C@H]2O)[C@@H]2[C@@](C)(O)[C@@H](OC(=O)/C=C/c3ccc(O)cc3)C[C@]12O`, the Potency result is “inactive”.
Regarding `CC(C)=CCc1cc(C(O)C2NC(=O)CNC(=O)C(Cc3c[nH]c4ccccc34)NC(=O)C3CCCN3C(=O)CNC(=O)C(C(C)C)NC(=O)CNC2=O)ccc1O` (stereo not given) (cyclo(G[X4]GVGPW); configuration not given here), the Potency entry is “inactive”.
